# According to PMC5540273 (PLoS ONE, 2017):
# Tests used:
# Settings in all cases: concentration: 1 μM, replicates: in singlicate; n = 1
# [1] = tested on: RPS6KA5(Kin.Dom.2-C-terminal)
# [2] = tested on: T1, RSK1(Kin.Dom.1-N-terminal)
# T1 construct: gene RPS6KA1
# [3] = tested on: T2, RSK1(Kin.Dom.2-C-terminal)
# T2 construct: gene RPS6KA1
# [4] = tested on: T3, RSK2(Kin.Dom.1-N-terminal)
# T3 construct: gene RPS6KA3
# [5] = tested on: T4, RSK2(Kin.Dom.2-C-terminal)
# T4 construct: gene RPS6KA3
# [6] = tested on: T5, RSK3(Kin.Dom.1-N-terminal)
# T5 construct: gene RPS6KA2
# [7] = tested on: T6, RSK3(Kin.Dom.2-C-terminal)
# T6 construct: gene RPS6KA2
# [8] = tested on: T7, RSK4(Kin.Dom.1-N-terminal)
# T7 construct: gene RPS6KA6
# [9] = tested on: T8, RSK4(Kin.Dom.2-C-terminal)
# T8 construct: gene RPS6KA6
# S6K1 = tested on: S6K1
# SBK1 = tested on: SBK1
# SGK2 = tested on: SGK2
# SGK3 = tested on: SGK3
# SGK = tested on: SGK
# SIK2 = tested on: SIK2
# SIK = tested on: SIK
# SLK = tested on: SLK
# SNARK = tested on: T9, SNARK
# T9 construct: gene NUAK2
# SNRK = tested on: SNRK
# SRC = tested on: SRC
# 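Also: KINOMEscan kinase panel screen.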
Compound,%Inh [1],%Inh [2],%Inh [3],%Inh [4],%Inh [5],%Inh [6],%Inh [7],%Inh [8],%Inh [9],%Inh (S6K1),%Inh (SBK1),%Inh (SGK2),%Inh (SGK3),%Inh (SGK),%Inh (SIK2),%Inh (SIK),%Inh (SLK),%Inh (SNARK),%Inh (SNRK),%Inh (SRC)
COc1ccc(Nc2nccc(N3CCC(NC(=O)c4cccc(NC(C)=O)c4)C3)n2)cc1 (stereo not drawn) [GSK1379732],20%,0%,0%,0%,16%,23%,6%,0%,27%,0%,21%,3%,3%,15%,0%,0%,6%,3%,0%,0%
Nc1nc(-c2ccc3c(N)n[nH]c3c2)cc(N2CCC[C@@H](C(=O)Nc3ccccc3)C2)n1.O=C(O)C(F)(F)F.O=C(O)C(F)(F)F [GSK2288359],6%,20%,13%,0%,0%,7%,0%,0%,5%,0%,0%,0%,8%,0%,0%,0%,0%,21%,0%,0%
Cc1ccc(C)c(NC(=O)NCCNc2ccnc(Nc3ccc(F)cc3)n2)c1 [GSK1379878],5%,0%,0%,0%,0%,0%,0%,0%,0%,0%,0%,0%,0%,0%,0%,0%,0%,0%,0%,0%
COc1ccc(Nc2nccc(N3CCC(NC(=O)Nc4ccc5c(c4)OCO5)C3)n2)cc1 (stereo not drawn) [GSK1379745],0%,0%,8%,10%,0%,17%,19%,0%,41%,0%,21%,6%,6%,1%,0%,6%,27%,8%,0%,22%
O=C(Nc1ccccc1)Nc1ccc(Oc2ccc3nccn3n2)cc1,19%,5%,0%,0%,0%,6%,0%,0%,0%,0%,0%,0%,3%,0%,0%,0%,20%,0%,0%,0%
Clc1ccc(-c2cc(-c3c[nH]nc3-c3ccccn3)ccn2)cc1 [GW681251],0%,6%,13%,0%,21%,0%,0%,0%,44%,0%,4%,0%,6%,0%,0%,0%,10%,0%,0%,0%
Cl.Fc1ccccc1COc1ccc(Nc2ncnc3ccc(-c4nnc(C(F)(F)F)o4)cc23)cc1Cl [GW424170],0%,1%,1%,0%,0%,0%,0%,0%,2%,0%,0%,0%,0%,0%,0%,1%,20%,0%,0%,0%
Clc1cc(Nc2ncnc3cc[nH]c23)ccc1OCc1ccccn1,1%,0%,28%,10%,0%,26%,20%,2%,28%,29%,41%,24%,28%,31%,8%,16%,21%,27%,26%,15%
CCc1nc(-c2cccc(N(C)S(=O)(=O)c3ccccc3)c2)c(-c2ccnc(Nc3ccc(N4CCN(C(C)=O)CC4)nc3)n2)s1 [GSK1645895],2%,26%,24%,0%,1%,8%,23%,0%,20%,7%,5%,0%,19%,0%,0%,0%,3%,23%,0%,16%
CC(C)N1CCC(n2cnc(-c3ccc(F)cc3)c2-c2ccnc(N)n2)CC1 [SB-223132],0%,0%,56%,3%,29%,12%,4%,0%,66%,0%,0%,0%,0%,0%,4%,14%,12%,0%,0%,0%
CSc1nn2c(=O)cc(N3CCOCC3)nc2n1Cc1cccc(Cl)c1Cl [GSK2347225],8%,18%,15%,0%,0%,10%,0%,0%,9%,0%,6%,8%,1%,0%,72%,13%,18%,8%,0%,26%
Oc1ccc2ncnc(Nc3ccc(OCc4ccccc4)cc3)c2c1 [GI262866],0%,0%,0%,0%,0%,5%,0%,0%,0%,0%,5%,0%,0%,6%,0%,0%,1%,0%,0%,0%
O=C(Nc1ccccc1F)NC1CCN(c2ccnc(Nc3ccc(F)cc3)n2)C1 (stereo not drawn) [GSK1379722],19%,8%,0%,14%,28%,13%,0%,0%,0%,11%,21%,0%,0%,0%,0%,0%,5%,0%,0%,0%
CN1c2ccc(-c3ccc(C(=O)NCCO)cc3)cc2-c2[nH]ncc2S1(=O)=O,14%,0%,26%,12%,41%,0%,35%,3%,27%,33%,0%,23%,0%,10%,16%,16%,25%,0%,0%,46%
COc1cc2ncnc(Nc3ccc(OCc4ccccc4Br)c(Cl)c3)c2cc1OC.Cl [GI261590],0%,32%,0%,0%,3%,100%,0%,0%,0%,11%,7%,11%,0%,4%,12%,0%,86%,0%,0%,0%
